In the library only some 9% were active in any assay of this set; here they are far more common.
JMJD2A Tudor: blocks the human JMJD2A Tudor domain; AlphaScreen JMJD2A-Tudor / H3K4me3 peptide binding; 4.4% of 390,000 active; O75164; Potency, µM (top dose mostly 114 µM), actives largely listed as inhibitors; also: nearly all actives have a fitted effect of over 50% in size
G9a block: G9a (human) methyltransferase inhibition | Potency, µM (top dose mostly 102 µM), actives largely listed as inhibitors | 8.8% of 350,000 active | Q96KQ7 | AID 504332 | G9a H3K9 monomethylation, AlphaScreen, 2 h; also: nearly all actives have a fitted effect of over 75% in size
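G9a (20 nM) was preincubated 15 min with compound, then reacted 2 h at room temperature with 500 nM biotin-H3K9 peptide and 20 µM SAM. Monomethyl-H3K9 detected by AlphaScreen using anti-H3K9me1 antibody.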
BAZ2B inh: BAZ2B (human) inhibition | Q9UIF8 | AlphaScreen BAZ2B-H3K14Ac peptide displacement | Potency, µM (series often up to 114 µM), usual class: inhibitors | 4.4% of 360,000 active | AID 504333; also: nearly all actives have a fitted effect of over 60% in size
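BAZ2B 50 nM plus b-H3(5-23)K14Ac 50 nM, PBS pH 7.4/0.01% Tween-20, 30 min RT; compound added (max 110 uM), 30 min RT; streptavidin donor/Ni-chelate acceptor beads 10 ug/mL final, 20 min dark; AlphaScreen read.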
PLK1 PBD block: blocks phosphopeptide binding to human PLK1 polo-box domain; Plk1 PBD binding of FITC phosphopeptide, fluorescence polarization; Potency, µM, actives largely listed as inhibitors; AID 720504; P53350; 2.8% of 360,000 active; also: series mostly up to about 57 µM; nearly all actives have a fitted effect of over 65% in size
12-LOX inh: inhibitors of human 12S-lipoxygenase ALOX12 | P18054 | purified 12hLO, xylenol orange hydroperoxide absorbance | Potency, µM (titrated, usually from 108 µM), actives largely listed as inhibitors | 1.1% of 580,000 active | AID 1671190
Target sequence (P18054 whole entry, looked up): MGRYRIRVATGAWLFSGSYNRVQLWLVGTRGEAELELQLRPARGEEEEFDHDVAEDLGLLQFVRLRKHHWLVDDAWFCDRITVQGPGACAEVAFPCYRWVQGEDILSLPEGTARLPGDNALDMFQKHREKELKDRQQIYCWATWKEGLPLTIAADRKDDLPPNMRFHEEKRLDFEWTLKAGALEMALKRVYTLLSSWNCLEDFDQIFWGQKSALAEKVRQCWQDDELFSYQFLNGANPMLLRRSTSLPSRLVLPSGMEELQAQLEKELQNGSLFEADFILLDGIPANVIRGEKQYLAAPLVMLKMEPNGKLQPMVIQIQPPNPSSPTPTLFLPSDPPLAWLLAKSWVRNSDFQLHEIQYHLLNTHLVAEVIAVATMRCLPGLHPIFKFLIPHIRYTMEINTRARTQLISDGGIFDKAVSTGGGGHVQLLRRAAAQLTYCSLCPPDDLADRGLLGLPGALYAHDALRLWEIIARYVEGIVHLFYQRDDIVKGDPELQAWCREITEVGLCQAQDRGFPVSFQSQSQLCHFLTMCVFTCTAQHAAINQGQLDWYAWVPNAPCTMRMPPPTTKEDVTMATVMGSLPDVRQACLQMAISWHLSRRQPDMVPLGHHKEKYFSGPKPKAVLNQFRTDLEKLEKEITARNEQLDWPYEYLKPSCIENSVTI
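Hydroperoxide product was detected by ferrous iron/xylenol orange as the 573 to 405 nm absorbance ratio. Arachidonic acid at 40 uM (final) was turned over for 30 min at room temperature by 150 nM human 12hLO, pH 7.0 Hepes buffer, after 15 min compound preincubation.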
HP1b binding inh: HP1-beta chromodomain-methylated histone interaction inhibition; AlphaScreen HP1-beta / biotin-H3K9me3 peptide binding; Potency, µM (series often up to 114 µM), actives largely listed as inhibitors; 0.56% of 390,000 active; also: nearly all actives have a fitted effect of over 70% in size
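HP1-beta protein (50 nM final) preincubated 30 min at room temperature with biotinylated H3(1-18)K9me3 peptide (50 nM) in PBS pH 7.4, 0.01% Tween-20, then compound added for 30 min. AlphaScreen streptavidin donor/nickel chelate acceptor beads (10 ug/mL final), 30 min dark, luminescence read.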
Hits are given with their value; – = inactive; ? = inconclusive; · = not tested or not shown; ! = not active in a repeat; [ ] = remark or other dose. Calls follow the shape of the dose curve; as a rule, active = well fitted curve in the direction sought with a large enough effect; inconclusive = small, poorly fitted or top-dose-only effect, or another doubt; inactive = no such curve, though single readings can be large; an effect the other way counts as inactive or inconclusive.

SMILES | JMJD2A Tudor | G9a block | BAZ2B inh | PLK1 PBD block | 12-LOX inh | HP1b binding inh
CC(NC(=O)C(=O)Nc1cc(Cl)ccc1Cl)c1ccc(S(N)(=O)=O)cc1 (configuration not stated) | · | · | · | · | – | ·
Cn1c(CCN2CCCC2)nc2cc(NS(=O)(=O)c3ccc(F)cc3)ccc21 | · | · | · | – | – | ·
CC(C)NC(=O)NC(=O)CSc1nc2ncccc2c(=O)n1-c1ccccc1 | · | · | · | · | – | ·
CCN1CCN(c2ccc(N=Cc3ccccc3O)cc2)CC1 | – | 50µM | – | – | – | –
Cc1ccc2c(c1)c1c(n2CC(O)Cn2c(C)nc3ccccc32)/C(=N\O)CCC1 (configuration not stated) | ? | 18µM | ? | – | · | –
Cc1ccc(Cn2c(C3CCN(C(=O)c4cccc(C)c4)CC3)n[nH]c2=O)cc1 | · | · | · | · | – | ·
Cc1ccc(Cn2c(-c3ccccc3)nc3ccccc32)cc1 | – | – | – | · | – | –
COc1ccc(OC)c(CNC(=O)[C@H]2CCC[C@H]2NC(=O)c2ccncc2)c1 | · | · | · | · | – | ·
CN(C)C[C@H]1O[C@@H](CO)[C@@H](O)[C@H]1N1CCN(c2ncccn2)CC1 | · | · | · | · | – | ·
CCOC(=O)C1=C(COC(=O)c2ccc3ccccc3c2O)NC(=O)NC1C (configuration not stated) | – | ? | – | – | 40µM | –
O=C(COC(=O)c1ccc(Cl)nc1)Nc1ccc(N2CCOCC2)cc1 | – | 56µM | – | – | ? | –
CCOc1ccc(-c2n[nH]c(=S)n2Cc2ccccc2)cc1 | 45µM | 3.5µM | – | – | ? | –
CCOc1ccc(C2/C(=C(/O)c3ccc4c(c3)CC(C)O4)C(=O)C(=O)N2CC2CCCO2)cc1 (configuration not stated) | – | ? | ? | – | – | –
NCCCC(=O)O | – | 2.8µM | – | – | – | –
CC(=O)OC1CCC2(C)C3=C(CCC2C1(C)C)[C@]1(C)CCC(C(C)CCC=C(C)C)[C@]1(C)CC3 (some centres not stated) | · | –[2.33 µM] | · | · | · | ·
CCCc1cc(=O)[nH]c2nnc(SCC(=O)NCc3ccc4c(c3)OCO4)n12 | – | –[2.33 µM] | – | – | ? | –
O=C(NC(=S)Nc1ccc(S(=O)(=O)Nc2nccs2)cc1)c1ccc(F)cc1 | – | 10µM | ? | – | ? | –
CC(C)(C)c1ccc(-c2n[nH]c(=S)n2CC2CCCO2)cc1 (configuration not stated) | 31.6µM | 7.94µM | – | – | ? | –
CCC(=O)N(Cc1cc(=O)[nH]c2ccccc12)c1ccc(C)cc1C | – | 71µM | – | – | ? | –
O=C(CCN1C(=O)S/C(=C/c2ccc(F)cc2)C1=O)Nc1ccc(O)c(C(=O)O)c1 | – | 45µM | – | – | ? | –
Cc1ccc(-n2c(-c3c(-c4ccccc4)noc3C)n[nH]c2=S)cc1 | – | 0.562µM | – | – | – | –
O=C1c2ccccc2NC(c2ccc(Cl)cc2Cl)N1O (configuration not stated) | – | – | – | – | 10µM | –
COc1ccccc1OCC(=O)Nc1cc(C(F)(F)F)ccc1-n1cncn1 | – | 45µM | – | – | – | –
Clc1ccc(C2Nc3cccc4cccc(c34)N2)cc1Cl | – | · | ? | ? | – | –
CN(C)C(=O)CSc1nnc(Cc2ccccc2)n1CC1CCCO1 (configuration not stated) | – | – | – | – | – | –
SMILES | JMJD2A Tudor | G9a block | BAZ2B inh | PLK1 PBD block | 12-LOX inh | HP1b binding inh
CCOC(=O)c1ccc(COC(=O)c2ccc(-c3nnc(-c4ccccc4)o3)cc2)o1 | – | · | · | – | – | –
Cc1cc(F)ccc1S(=O)(=O)Nc1ccc(C(=O)N2CCCCCC2)cc1 | – | –[12.7 µM] | – | – | – | –
Cc1cc(NC(=O)CSc2nnc(NC(=O)C3CC(=O)N(c4ccccc4)C3)s2)no1 (configuration not stated) | – | ? | ? | – | – | –
Cn1c(SCCCC(=O)c2ccccc2)nnc1-c1ccncc1 | – | – | – | – | ? | –
O=C(O)c1ccc(Cl)cc1Nc1nc2cc(Cl)ccc2o1 | – | – | – | 19µM | 8.9µM | –
CC/C(=N\NC(=O)Cc1ccc(Br)cc1)c1cccs1 | – | 56µM | – | – | – | –
O=[N+]([O-])c1ccc(N2CCCCC2)c(-c2nn[nH]n2)c1 | – | 44.7µM | ? | – | – | –
CC(=O)N(C)c1ccc(N=Nc2ccc3ncccc3c2)cc1 | ? | · | · | – | – | –
COc1cccc(C2=CC(c3cc(OC)ccc3OC)n3nnnc3N2)c1 (configuration not stated) | – | ? | – | – | ? | –
COc1cccc(-c2nc(N3CC(C)CC(C)C3)c3ccccc3n2)c1O (configuration not stated) | ? | 35µM | ? | – | – | ?
COc1ccc(/C=C(/C#N)C(=O)Nc2ccc(C34CC5CC(CC(C5)C3)C4)cc2)cc1 | · | · | · | · | – | ·
COC(=O)c1ccc(Cl)cc1NC(=O)N1CC2CCCN2c2ccccc21 (configuration not stated) | ? | 8.91µM | ? | · | – | –
C=CCn1c(CSc2nc3ccccc3s2)nnc1SCC(=O)NCCN1CCOCC1 | – | – | – | – | – | –
COc1ccc(N=C2C(=S)N(c3ccc(OC)cc3)C(=NS(=O)(=O)c3ccccc3)N2c2ccccc2)cc1 | ? | · | · | 3µM | ? | 10µM
O=C(O)c1ccc([N+](=O)[O-])c2c1C(=O)c1ccccc1C2=O | – | · | · | – | ? | –
O=C(NCC(c1ccco1)N1CCc2ccccc21)c1ccccc1Br (configuration not stated) | ? | –[0.501 µM] | ? | – | ? | –
Cc1ncc(CCl)c2c1OC(C)(C)OC2 | ? | ? | 50µM | – | ? | –
O=C(Nc1ccc(F)cc1)C1=CC(=O)N2CCN=C2S1 | · | 1µM | ? | · | · | ·
Cc1ccc2nc(SCC(=O)Nc3ccc(C(N)=O)cc3)[nH]c2c1 | – | 40µM | – | – | – | ?
COc1ccc(C2=Nc3ccccc3N(C(=O)c3ccc(C)cc3)C2C(=O)NCc2ccccc2)cc1 (configuration not stated) | · | · | · | – | 3.55µM | ·
CCOc1ccc(-n2c(N)c(C(=O)NCc3cccnc3)sc2=S)cc1 | – | ? | – | 27µM | ? | –
Cc1ccc(C)c(/C(O)=C2\C(=O)C(=O)N(CCCn3ccnc3)C2c2cccnc2)c1 (configuration not stated) | 56µM | ? | 79µM | – | ? | –
Cc1ccc(-c2nnn(CC(=O)NCC3COCCO3)n2)o1 (configuration not stated) | 50µM | – | – | 30µM | – | ?
Cc1ccc(/C(O)=C2\C(=O)C(=O)N(C)C2c2ccccc2)cc1 (configuration not stated) | · | · | · | – | – | ·
